Where “and” joins values, the source holds several entries; their conditions need not be identical. Equal values may be shown once. Compounds without any hit were thinned out: in the full panel of roughly 83,000, 20% have a hit.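 Assay: single dose, 48 h. Readout: percent growth (0 = no net growth; negative = cell death). Active: <10.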 Values without a mark were called inactive. Calls of active or inactive are those of the source.
System: MDA-MB-468 breast
Assay: NCI-60 one-dose screen, 48 h (100 = growth as untreated, 0 = no growth, -100 = all killed)
Conditions: 10 µM unless noted

Row | Compound | growth
1 | O=c1c(Br)ccc(Br)cc1Br | -65.9% (active)
2 | CNCCOc1nc2c3cnccc3cc(-c3cc(OC)c(OC)c(OC)c3)c2c2ccncc12 | -43.2% (active)
3 | Cn1c(=O)c2c3c(oc2c2ccccc21)C(=O)c1ccccc1C3=O | -9.91% (active)
4 | CCOC(Cc1c(N)[nH]c(=S)[nH]c1=O)OCC | 101%
5 | Oc1[nH]c2ccccc2c1N=Nc1nnc2n1N=C(c1ccccc1)CS2 | 104%
6 | CCNc1cc(-c2cccc(OC(F)(F)F)c2)nc2ccc(N3CCCC3)cc12 | -34.9% (active)
7 | O=CC(O)C(O)C(O)CO (stereo unspecified) | 104% and 102%
8 | O=[N+]([O-])c1ccc(N=Nc2c(Cl)cc(O)cc2Cl)cc1 | -11.7% (active)
9 | O=S(=O)(Oc1ccc(-c2cn3ccoc3n2)cc1)c1cccc(C(F)(F)F)c1 | 86.9%
10 | Cn1cc(-c2csc(-c3cn(C)c4ccc(Br)cc34)n2)c2cnccc21 | -68.4% (active)
11 | O=C1NC(=O)/C(=C/C=C/c2ccccc2)S1 | 63.3%
12 | CN1CCC[C@]2(C)[C@H]3CC[C@@H]4[C@@H]5[C@H]6OC[C@@]5(CCC6(C)C)CC[C@@]4(C)[C@]3(C)CC[C@H]2C1(C)C | 82%
13 | CCCCCCCC/C=C\CCCCCCCCOc1cccc(CC(=O)NCC[N+]2(C)CCOCC2)c1 | 86%
14 | COc1cc2c(O)n(CCCN3CCOCC3)c3c4cnc5cccc(c(=O)c3c2cc1OC)c54 | 47.1%
15 | Cc1cn(-c2cc(NC(=O)c3cccc(C#Cc4cccc5[nH]nc(N)c45)c3)cc(C(F)(F)F)c2)cn1 | 67.7%
16 | O=C1C(=O)c2c(nc3ccc(Br)cn23)-c2ccccc21 | -58% (active)
17 | C=C(C)C1CCC2(C(=O)O)CCC3(C)C(CCC4C5(C)CCC(OC(=O)NCc6ccccc6)C(C)(C)C5CCC43C)C12 (stereo unspecified) | 35.3%
18 | COc1ccc2c(c1)C=CC1(O2)Oc2ccc(OC)cc2C=C1C (stereo unspecified) | 47.3%

Row | Compound | growth
19 | CC(Nc1c(C#N)cnc2ccc(-c3cncc(O)c3)cc12)c1ccccc1 (stereo unspecified) | -37% (active)
20 | Oc1c(Cl)cc(Cl)cc1CNc1nccnn1 | 109%
21 | COc1cc(/C=C/c2c(C(C)=O)c(C)nc3ccccc23)cc(OC)c1OC | -4.86% (active)
22 | CS(=O)(=O)c1ccc(-c2nn(-c3ccccc3)cc2/C=C/C(=O)c2ccc(Br)cc2)cc1 | 91.4%
23 | COc1ccc(/C=C2\SC(=S)N(CCCN3CCOCC3)C2=O)c(OC)c1 | 87.4%
24 | CS(=O)c1nccc(-c2c(-c3ccc(F)c(OCc4ccc(F)cc4)c3)nc3sccn23)n1 (stereo unspecified) | -69.4% (active)
25 | Nc1cc2[nH]c(=O)c3ccccc3c2cc1Br | -50.6% (active)
26 | Cc1n(Cc2ccc3ccccc3c2)c2ccccc2[n+]1Cc1ccc2ccccc2c1 | -60.8% (active)
27 | CC(=O)[C@H]1CC[C@]2(C)[C@@H]1CC[C@@H]1[C@@]3(C)C/C(=C/c4cccnc4)C(=O)C(C)(C)[C@@H]3CC[C@]12C | 60.3%
28 | CC(=O)c1cc2c(N)c(C(=O)Nc3ccccn3)sc2nc1C | 57.3%
29 | COc1ccc2[nH]cc(C3(c4c[nH]c5ccc(OC)cc45)C(=O)Nc4ccc(Cl)cc43)c2c1 | 97.7%
30 | Cc1ccc2c(/C=C/C(=O)c3cc(CN4CCOCC4)c(O)c4nc(C)ccc34)cc(CN3CCOCC3)c(O)c2n1 | -40.4% (active)
31 | O=C(CNCCN1CCOCC1)N1c2cccc3cccc(c23)N(C(=O)CNCCN2CCOCC2)C1c1cn(-c2ccccc2)nc1-c1cccc([N+](=O)[O-])c1 | 35.8%
32 | COC(=O)[C@]12CC[C@@H](C)[C@H](C)[C@@H]1C1=CC[C@@H]3[C@@]4(C)C[C@@H](OC(=O)c5ccco5)[C@H](O)[C@@](C)(CO)[C@@H]4[C@H](O)C[C@@]3(C)[C@]1(C)CC2 | -89.1% (active)
33 | O=C1/C(=C\c2cn(-c3nc(N4CCOCC4)nc(N4CCOCC4)n3)c3ccccc23)c2ccccc2N1c1c(Cl)cccc1Cl | 17%
34 | COC(c1ccccc1)C(Br)C(=O)c1ccccc1 (stereo unspecified) | 94.8%
35 | Cn1cc(-c2nonc2-c2c[nH]c3ccc(Br)cc23)c2cc(Br)ccc21 | 21%
36 | CC(C)(C)OC(=O)N1CCc2c(sc3ncnc(N/N=C/c4ccc(Br)cc4)c23)C1 | 24.9%

From PubChem BioAssay (NCI)
